Among the data in the antibiotic and cytotoxicity screens of Wong et al. (2023) are cytotoxicity call values, retold here.

Hit rate of the full screen: of about 39,000 compounds, about 1,500 (3.8%) were called active. Only a selection was taken, and actives are over-represented in it overall.

This assay deals with HSkMC (human skeletal muscle cells). Briefly: cytotoxicity call (relative viability < 0.9). The settings on record: 10 µM.
Regarding `COc1ccc(NC(=O)Nc2ccc3c(c2)CC(=O)N([C@@H](C)CO)C[C@@H](C)[C@H](CN(C)Cc2ccc(-c4ccccc4)cc2)O3)cc1`, the cytotoxicity call is “inactive”.

With `C[C@@H]1CCCCO[C@H](CN(C)Cc2ccc(C(F)(F)F)cc2)[C@H](C)CN([C@H](C)CO)C(=O)c2cc(NC(=O)NC3CCCCC3)ccc2O1`, the cytotoxicity call is “active”.

Regarding `C=CCC[C@@H](Cc1ccc(F)cc1)C(=O)OC[C@@H]1CCCN1C(=O)[C@@H](CC=C)CC(=O)N(CCO)Cc1ccccc1`, the cytotoxicity call was “inactive”.

Turning to `C[C@@H]1CN([C@@H](C)CO)C(=O)Cc2cc(NC(=O)Nc3ccc4c(c3)OCO4)ccc2O[C@H]1CN(C)Cc1ccc(C(F)(F)F)cc1`, the cytotoxicity call was “inactive”.

Regarding `C[C@@H]1CN([C@@H](C)CO)C(=O)Cc2cc(NC(=O)Nc3ccc(C(F)(F)F)cc3)ccc2O[C@H]1CN(C)S(=O)(=O)c1ccc(Cl)cc1`, the cytotoxicity call was “inactive”.

For `Cc1ccc(S(=O)(=O)Nc2ccc3c(c2)C(=O)N([C@H](C)CO)C[C@@H](C)[C@H](CN(C)S(=O)(=O)c2ccc(F)cc2)OCCCC[C@@H](C)O3)cc1`, the cytotoxicity call is “inactive”.

Regarding `CC(=O)N(C)C[C@H]1Oc2cc(C#CCN(C)C)ccc2S(=O)(=O)N([C@H](C)CO)C[C@H]1C`, the cytotoxicity call was “inactive”.

`O=C(NCCN1CCOCC1)[C@@H]1c2ccccc2C(=O)N(Cc2cc(C(F)(F)F)cc(C(F)(F)F)c2)[C@H]1c1ccc(CO)cc1`: the cytotoxicity call was “inactive”.

`C[C@H](CO)N1C[C@H](C)[C@@H](CN(C)Cc2ccccc2)OCc2ccccc2-c2c(n(C)c3ccccc23)C1=O`: the cytotoxicity call was “inactive”.

On to `COc1ccc(NC(=O)Nc2ccc3c(c2)CC(=O)N([C@@H](C)CO)C[C@@H](C)[C@H](CN(C)CC2CCCCC2)O3)cc1`, for which the cytotoxicity call is “inactive”.

Take `COc1ccc(C#Cc2ccc([C@@H]3[C@H](CO)N4CCCCN(S(=O)(=O)c5cn(C)cn5)C[C@@H]34)cc2)cc1`: the cytotoxicity call was “inactive”.

Take `C[C@H]1CN([C@@H](C)CO)C(=O)c2cc(NC(=O)Cc3cn(C)c4ccccc34)ccc2O[C@H]1CN(C)C(=O)Nc1cccc2ccccc12`: the cytotoxicity call was “inactive”.

On to `NS(=O)(=O)OC[C@H]1C[C@@H](Nc2ccnc3cc(-c4cccc(SC(F)(F)F)c4)nn23)[C@H](O)[C@@H]1O`, for which the cytotoxicity call is “active”.

For `Cc1ccc(S(=O)(=O)Nc2ccc3c(c2)C(=O)N([C@@H](C)CO)C[C@@H](C)[C@H](CN(C)Cc2ccccc2)OCCCC[C@@H](C)O3)cc1`, the cytotoxicity call was “inactive”.

On to `CN1C(=O)c2cc(NC(=O)C3CCCC3)ccc2OC[C@H]2O[C@@H](CC(=O)NCCc3ccncc3)CC[C@@H]21`, for which the cytotoxicity call was “inactive”.

On to `C[C@@H]1CCCCO[C@@H](CN(C)Cc2ccc(Cl)c(Cl)c2)[C@@H](C)CN([C@@H](C)CO)C(=O)c2cc(NC(=O)Cc3ccccc3)ccc2O1`, for which the cytotoxicity call was “inactive”.

In the case of `Cc1noc(C)c1S(=O)(=O)Nc1ccc2c(c1)CC(=O)N([C@@H](C)CO)C[C@@H](C)[C@@H](CN(C)Cc1ccccc1)O2`, the cytotoxicity call was “inactive”.

In the case of `COc1cc2c(cc1OC)CN(C(=O)[C@H]1[C@@H]3C(=O)O[C@@H](c4ccccc4)[C@@H](c4ccccc4)N3[C@@H](c3ccc(O)cc3)[C@]13C(=O)Nc1ccccc13)CC2`, the cytotoxicity call was “inactive”.

`CNC[C@H]1OCCCC[C@@H](C)Oc2ccc(NS(=O)(=O)c3cn(C)cn3)cc2C(=O)N([C@@H](C)CO)C[C@@H]1C`: the cytotoxicity call is “inactive”.

On to `CCN(CC)CCCCNc1ncc2cc(-c3cc(OC)cc(OC)c3)c(NC(=O)NC(C)(C)C)nc2n1`, for which the cytotoxicity call was “active”.

With `COc1cccc(C(=O)Nc2ccc3c(c2)C(=O)N(C)[C@H]2CC[C@H](CC(=O)Nc4ccc5c(c4)CCCC5)O[C@@H]2CO3)c1`, the cytotoxicity call is “inactive”.

Turning to `CCCn1c(=O)c(C#N)cn(C2CC2)c1=O`, the cytotoxicity call was “inactive”.

Regarding `C[C@@H]1CN([C@@H](C)CO)C(=O)Cc2cc(NC(=O)Nc3ccc(C(F)(F)F)cc3)ccc2O[C@H]1CN(C)C(=O)NC1CCCCC1`, the cytotoxicity call was “inactive”.

As to `CN(C)CC#Cc1ccc([C@@H]2[C@@H](CO)N3CCCCN(C(=O)CN(C)C)C[C@@H]23)cc1`, the cytotoxicity call was “inactive”.

With `C[C@@H]1CN([C@H](C)CO)C(=O)Cc2cc(NC(=O)CCCCCC(=O)Nc3ccccc3N)ccc2O[C@@H]1CN(C)Cc1ccc(C(F)(F)F)cc1`, the cytotoxicity call was “active”.

Consider `COCC(=O)Nc1ccc2c(c1)OC[C@@H](C)N(Cc1ccccc1OC)C[C@@H](C)[C@H](OC)CN(C)C2=O`, for which the cytotoxicity call is “inactive”.

Turning to `CC1(C)CCC(c2ccc(Cl)cc2)=C(CN2CCN(c3ccc(C(=O)NS(=O)(=O)c4ccc(N[C@H](CCN5CCOCC5)CSc5ccccc5)c(S(=O)(=O)C(F)(F)F)c4)cc3)CC2)C1`, the cytotoxicity call is “active”.

Regarding `CN1C(=O)C[C@H](C(=O)O)[C@H]1c1cccnc1`, the cytotoxicity call was “inactive”.

As for `O=C(Nc1ccc2ccccc2c1)c1ccc(Cl)cc1Cl`, the cytotoxicity call is “inactive”.

`COc1ccccc1C#Cc1ccc2c(c1)O[C@@H](CN(C)Cc1cncnc1)[C@@H](C)CN([C@@H](C)CO)S2(=O)=O`: the cytotoxicity call was “inactive”.

With `C=C(O)C(=O)O`, the cytotoxicity call is “inactive”.

As to `Cc1ccc(S(=O)(=O)N(C)C[C@@H]2Oc3c(NC(=O)C4CCOCC4)cccc3C(=O)N([C@H](C)CO)C[C@H]2C)cc1`, the cytotoxicity call is “inactive”.

As to `COc1ccc(CN(C)C[C@H]2OCCCC[C@@H](C)Oc3ccc(NC(=O)Nc4ccccc4)cc3C(=O)N([C@H](C)CO)C[C@H]2C)cc1`, the cytotoxicity call is “active”.

For `COC1=C(N)C(=O)c2nc(-c3nc(C(=O)O)c(C)c(-c4ccc(OC)c(OC)c4O)c3N)ccc2C1=O`, the cytotoxicity call was “active”.

In the case of `C[C@H](CO)N1C[C@H](C)[C@H](CN(C)S(=O)(=O)c2ccccc2)OCCCC[C@H](C)Oc2ccc(NS(C)(=O)=O)cc2C1=O`, the cytotoxicity call is “inactive”.

As to `C[C@@H]1CN([C@H](C)CO)C(=O)c2cccc(NS(C)(=O)=O)c2O[C@@H]1CN(C)Cc1ccc(C(=O)O)cc1`, the cytotoxicity call is “inactive”.

For `C[C@H]1CN([C@@H](C)CO)C(=O)c2cc(NC(=O)Nc3cccc4ccccc34)ccc2O[C@H]1CN(C)Cc1ccc(C(F)(F)F)cc1`, the cytotoxicity call was “active”.

For the molecule `C[C@H](CO)N1C[C@H](C)[C@H](CN(C)S(C)(=O)=O)Oc2ccc(NC(=O)CCN3CCOCC3)cc2C1=O`, the cytotoxicity call was “inactive”.

With `CO[C@@H]1[C@H](O[P@@](=O)(S)OC[C@H]2O[C@@H](n3cnc4c(N)ncnc43)C[C@@H]2O)[C@@H](CO)O[C@H]1n1ccc(=O)[nH]c1=O`, the cytotoxicity call was “active”.

Regarding `C[C@H](CO)N1C[C@H](C)[C@H](CN(C)C(=O)Cc2ccccc2)Oc2ncc(C#CC3(O)CCCC3)cc2C1=O`, the cytotoxicity call is “active”.

For the molecule `C[C@@H]1CCCCO[C@H](CN(C)CC2CCCCC2)[C@@H](C)CN([C@@H](C)CO)C(=O)c2cc(NS(=O)(=O)c3cccs3)ccc2O1`, the cytotoxicity call was “inactive”.

For `C[C@@H]1CN([C@@H](C)CO)C(=O)Cc2cc(NC(=O)Cc3cn(C)c4ccccc34)ccc2O[C@H]1CN(C)Cc1ccc(Cl)c(Cl)c1`, the cytotoxicity call was “inactive”.

As to `COCC(=O)N(C)C[C@@H]1Oc2cc(C#CC(C)(C)O)ccc2S(=O)(=O)N([C@H](C)CO)C[C@H]1C`, the cytotoxicity call was “inactive”.

Take `COc1ccc(NC(=O)Nc2cccc3c2O[C@@H](CN(C)Cc2ccc(-c4ccccc4)cc2)[C@@H](C)CN([C@H](C)CO)C3=O)cc1`: the cytotoxicity call is “inactive”.

Consider `COc1ccc(C#Cc2ccc3c(c2)[C@]2(C(=O)N3)[C@H](C(=O)N3CCc4cc(OC)c(OC)cc4C3)[C@H]3C(=O)O[C@H](c4ccccc4)[C@H](c4ccccc4)N3[C@@H]2c2ccc(O)cc2)cc1`, for which the cytotoxicity call is “inactive”.

On to `O=C(C[C@H]1CC[C@H]2[C@@H](COC[C@@H](O)CN2S(=O)(=O)c2ccc(Oc3ccccc3)cc2)O1)NCCN1CCCCC1`, for which the cytotoxicity call was “inactive”.

`C[C@H]1CN([C@@H](C)CO)C(=O)CCCn2nncc2CO[C@H]1CN(C)C(=O)CCCN(C)C`: the cytotoxicity call is “inactive”.

On to `C[C@@H]1CN([C@H](C)CO)C(=O)c2cc(NS(=O)(=O)c3ccc(F)cc3)ccc2O[C@H]1CN(C)Cc1ccc(-c2ccccc2)cc1`, for which the cytotoxicity call is “inactive”.

For the molecule `COCCC(=O)NS(=O)(=O)c1ccccc1`, the cytotoxicity call was “inactive”.

Turning to `C[C@@H]1CN([C@H](C)CO)C(=O)c2cc(NC(=O)Nc3ccc(C(F)(F)F)cc3)ccc2O[C@H]1CN(C)C(=O)Nc1cccc2ccccc12`, the cytotoxicity call was “inactive”.

Take `CC(C)NC(=O)Nc1ccc2c(c1)C(=O)N([C@H](C)CO)C[C@@H](C)[C@H](CN(C)Cc1ccccc1)OCCCC[C@H](C)O2`: the cytotoxicity call is “inactive”.

For `C[C@H]1CN([C@@H](C)CO)C(=O)Cc2cc(NS(=O)(=O)c3ccc(Cl)cc3)ccc2O[C@@H]1CN(C)Cc1ccc(Oc2ccccc2)cc1`, the cytotoxicity call is “active”.

On to `COc1ccc(NC(=O)Nc2ccc3c(c2)C(=O)N([C@@H](C)CO)C[C@H](C)[C@@H](CN(C)C(=O)Nc2ccc(C(F)(F)F)cc2)OCCCC[C@H](C)O3)cc1`, for which the cytotoxicity call is “inactive”.

With `C=CCOC(=O)[C@H]1[C@@H]2C(=O)O[C@@H](c3ccccc3)[C@@H](c3ccccc3)N2[C@@H](c2ccc(OCCOC(=O)[C@H]3C[C@H]4C(=O)NCC(=O)N4[C@H]3c3ccc(O)cc3)cc2)[C@]12C(=O)Nc1ccc(I)cc12`, the cytotoxicity call is “inactive”.

In the case of `COc1ccc(S(=O)(=O)N(C)C[C@@H]2OCCCC[C@H](C)Oc3ccc(NC(=O)Nc4ccc(C(F)(F)F)cc4)cc3C(=O)N([C@H](C)CO)C[C@@H]2C)cc1`, the cytotoxicity call was “inactive”.

Take `CCC(=C(c1ccccc1)c1ccc(OCCN(C)C)cc1)c1ccccc1.O=C(O)CC(O)(CC(=O)O)C(=O)O`: the cytotoxicity call is “inactive”.

For `Cc1ccc(S[C@]2(C(=O)NCCN3CCOCC3)CC(=O)N(Cc3ccccc3Cl)[C@@H]2c2ccc(CO)cc2I)cc1`, the cytotoxicity call was “inactive”.

For `O=C(NO)c1cn(-c2ccc(C[C@H]3C(=O)O[C@@H](Cc4ccccc4)[C@H]4[C@@H]5C=CCCC=C5CN43)cc2)nn1`, the cytotoxicity call is “inactive”.

As for `COCCCNC(=O)[C@@]1(Sc2ccc(C)cc2)CC(=O)N(Cc2ccccc2C(F)(F)F)[C@@H]1c1ccc(CO)cc1`, the cytotoxicity call was “inactive”.

For `COCCN1CCC(N(Cc2ccc(-c3ccc(C(F)(F)F)cc3)cc2)C(=O)Cn2c(SCc3cccc(F)c3F)cc(=O)c3ccccc32)CC1`, the cytotoxicity call is “active”.

As to `C[C@H]1CN([C@@H](C)CO)C(=O)Cc2cc(NC(=O)Nc3ccc(C(F)(F)F)cc3)ccc2O[C@H]1CN(C)Cc1ccc(C(=O)O)cc1`, the cytotoxicity call was “inactive”.

With `C[C@@H]1CN([C@H](C)CO)C(=O)c2ccccc2-c2ccccc2CO[C@@H]1CN(C)Cc1ccccc1C(F)(F)F`, the cytotoxicity call was “inactive”.

For `O=C(NCC1CC1)c1cc2c(c(-c3cccc(-c4ccccc4F)c3)n1)[C@@H](CCO)N(C(=O)CC1CC1)C2`, the cytotoxicity call is “inactive”.

In the case of `C[C@H](CO)N1C[C@H](C)[C@H](CN(C)CC2CC2)Oc2ccc(NC(=O)CCN3CCOCC3)cc2CC1=O`, the cytotoxicity call was “inactive”.

In the case of `C[C@@H]1CN([C@H](C)CO)C(=O)c2cc(NC(=O)Cc3cn(C)c4ccccc34)ccc2O[C@H]1CN(C)Cc1ccc(C(F)(F)F)cc1`, the cytotoxicity call is “inactive”.

Consider `C#CC[C@H](c1nc2cc(Cl)ccc2c(=O)n1Nc1ccccc1)N(CCCN)C(=O)c1cccc(Cl)c1F`, for which the cytotoxicity call is “active”.
